From PMC4336329 (PLoS ONE, 2015)
The campaign covered roughly 310,000 compounds. About 14,000 (4.5%) showed an effect of 50% or more. The effect is printed as a negative number. For the sample, strong results were picked, then their nearest neighbours and some compounds at random.

molecular target: human ether-à-go-go-related gene (hERG) potassium channel (human, UniProt Q12809); assay: primary screen, population patch clamp on CHO cells stably expressing hERG; higher = less effect of the substance
Sequence (Q12809 whole entry, looked up): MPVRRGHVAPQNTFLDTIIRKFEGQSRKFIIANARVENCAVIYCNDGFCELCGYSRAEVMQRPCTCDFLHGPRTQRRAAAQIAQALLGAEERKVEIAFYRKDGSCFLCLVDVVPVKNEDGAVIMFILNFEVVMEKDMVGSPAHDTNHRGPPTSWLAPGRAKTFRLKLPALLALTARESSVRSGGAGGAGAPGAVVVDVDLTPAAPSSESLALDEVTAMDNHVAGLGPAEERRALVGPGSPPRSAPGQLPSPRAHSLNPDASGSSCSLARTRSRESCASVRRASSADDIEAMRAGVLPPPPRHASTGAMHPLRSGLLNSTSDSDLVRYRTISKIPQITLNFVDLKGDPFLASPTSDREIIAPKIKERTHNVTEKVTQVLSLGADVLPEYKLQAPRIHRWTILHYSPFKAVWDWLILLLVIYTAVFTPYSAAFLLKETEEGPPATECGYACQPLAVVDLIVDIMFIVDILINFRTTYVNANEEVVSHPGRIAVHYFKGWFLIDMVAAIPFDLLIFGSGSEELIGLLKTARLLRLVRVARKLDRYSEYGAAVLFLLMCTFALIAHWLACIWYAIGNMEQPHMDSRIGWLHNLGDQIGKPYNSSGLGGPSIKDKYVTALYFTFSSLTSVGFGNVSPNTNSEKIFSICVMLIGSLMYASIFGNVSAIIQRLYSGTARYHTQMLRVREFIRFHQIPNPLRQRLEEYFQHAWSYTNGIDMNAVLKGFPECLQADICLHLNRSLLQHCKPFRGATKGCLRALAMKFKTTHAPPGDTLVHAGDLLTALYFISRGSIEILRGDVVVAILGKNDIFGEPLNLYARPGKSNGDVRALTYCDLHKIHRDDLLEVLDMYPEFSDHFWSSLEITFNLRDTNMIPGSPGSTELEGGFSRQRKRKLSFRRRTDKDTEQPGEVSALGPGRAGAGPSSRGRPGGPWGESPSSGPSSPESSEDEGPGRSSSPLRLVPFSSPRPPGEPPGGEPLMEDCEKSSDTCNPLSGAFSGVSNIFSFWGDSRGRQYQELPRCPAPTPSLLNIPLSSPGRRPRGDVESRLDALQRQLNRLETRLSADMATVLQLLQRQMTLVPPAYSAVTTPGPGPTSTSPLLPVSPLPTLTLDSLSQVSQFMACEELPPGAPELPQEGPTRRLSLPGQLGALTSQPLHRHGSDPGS
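Further: peak tail current of the secondary pulse compared with the same well before compound.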

SMILES | hERG current change (%, negative = inhibition) at 10uM [%]
O=C(NC1CCS(=O)(=O)C1)c1ccc(S(=O)(=O)N2CCCC2)cc1 (centres unmarked) | 9.83
COC(=O)C1=C(C)N=C2SCCC(=O)N2C1/C=C/c1ccccc1 (centres unmarked) | -16.8
CCOc1ccc(/C(O)=C2/C(=O)C(=O)N(CC3CCCO3)C2c2ccco2)cc1 (centres unmarked) | 14.2
COc1ccc(CN2CCC(CO)(Cc3ccccc3)CC2)cc1Cn1cccn1 | -76.5
COc1ccc(C(=O)N2CCCC(CNC(=O)c3ccc(F)cc3)C2)cc1OC (centres unmarked) | 3.14
Cc1ccc(C)c(CN2CCC(CNC(=O)Nc3ccc(F)c(Cl)c3)CC2)c1 | -65
O=S(=O)(c1ccccc1)N1CCN(Cc2cccc(Cl)c2)CC1 | -18.1
CC1CCN(S(=O)(=O)c2ccc3c(c2)N(CC(=O)NCc2cccnc2)C(=O)CS3)CC1 | -53.3
CN1CCN(c2nc(-c3ccccn3)nc3ccccc23)CC1 | -51.4
Cc1ccc2[nH]c(C(=O)O)c(NC(=O)CN3CCN(c4cccc(C)c4C)CC3)c2c1.Cl | 13.1
C[C@@H](C(=O)O)[C@H]1C[C@]1(C)[C@H](NC(=O)OCc1ccccc1)c1ccccc1 | 4.41
CS(=O)(=O)c1ccc(N2CCN(C3CC(=O)NC3=O)CC2)cc1 (centres unmarked) | 13.1
Oc1ccccc1-c1nc(N2CCCC2)c2ccccc2n1 | -13.2
Cc1cc(C(=O)Nc2ncn[nH]2)ccc1[N+](=O)[O-] | 26.3
COc1ccc(-c2cn[nH]c2-c2ccc(OCC(=O)NN)cc2O)cc1 | 17.4
O=C(O)CCSc1nnc(-c2cccnc2)n1-c1ccccc1 | 11.2
O=C(CS(=O)(=O)c1ccccc1)N1CCN(c2ccccc2)CC1 | 2.36
CCOC(=O)N1CCN(Cc2ccccn2)CC1.O=C(O)C(=O)O | 0.59
COc1ccc(/C=C(\NC(=O)c2ccc(C)cc2)C(=O)NCCCN2CCOCC2)cc1OC | 19.9

SMILES | hERG current change (%, negative = inhibition) at 10uM [%]
COCc1ccc(C(=O)N(C)CC2CCCN(CCc3ccc(Cl)cc3)C2)o1 (centres unmarked) | -78.9
Cc1ccc(Cn2c(=O)n(Cc3ccco3)c(=O)c3ccccc32)cc1 | 16.3
Cc1ccccc1C1NS(=O)(=O)N=C1N (centres unmarked) | 23.3
COc1ccc(CN(CC(=O)NCCc2ccccc2)C(=O)CCC(=O)Nc2ccccn2)cc1 | -27.1
Cc1ccc(NC(=O)CSc2ccc(-c3ccco3)nn2)c(C)c1 | -24.4
Cc1noc(C)c1CSCC(=O)Nc1cc(C(F)(F)F)ccc1N1CCOCC1 | -37.9
S=C(NCc1ccco1)Nc1cccc(Cl)c1 | -6.16
Cc1nc2ccccn2c1CN(C)C(=O)C1CCC(=O)N(CCc2cccc(F)c2)C1 (centres unmarked) | -75.6
Cc1c(/C=N/NC(=O)CNc2ccccc2)c2ccccn2c1C(=O)c1ccncc1 | 0.0344
c1ccc(-n2nnc3cnccc32)cc1 | 12
Cc1onc(-c2c(F)cccc2Cl)c1C(=O)N1CCc2ccccc2C1 | -15.7
COc1ccc(C2=CC(=O)N(Nc3ccccc3)C2=O)cc1 | 24.6
CC(=O)OCC(OC(C)=O)C(OC(C)=O)C(OC(C)=O)C(=O)Nc1ccccc1 (centres unmarked) | 16.6
COc1cc(CNC2CCCCCCC2)c(Br)cc1OCCO.Cl | 7
N#CCCN1CCCc2cc(N=Nc3ccc(C(F)(F)F)cc3)ccc21 | 13.4
COc1ccc2cc(C#N)c(N3CCN(C(=O)c4ccccc4C)CC3)nc2c1 | -18.9
CC(NC(=O)CCNC(=O)c1ccc(Br)cc1)c1ccc(-n2ccnc2)cc1 (centres unmarked) | -66.5
O=C(NCCCN1CCCC1)[C@H](CSCc1ccccc1)N1Cc2ccccc2C1=O | -56.8
CCN1CCN(c2ccc(S(=O)(=O)N3CCOCC3)cc2NC(=O)c2ccc(C(F)(F)F)cc2)CC1 | -44.2

SMILES | hERG current change (%, negative = inhibition) at 10uM [%]
Cc1nc2ccccn2c1C(=O)N/N=C/c1ccccc1 | 11.6
CCCCN(CC)C(=O)/C=C/c1cccc([N+](=O)[O-])c1 | -63.5
COc1ccc(S(=O)(=O)N(CC(=O)N2CCN(C)CC2)C2CCCCC2)cc1OC | -7.66
Cc1cccc(NC(=O)CN2CCN(C(=O)C3CCCO3)CC2)c1C (centres unmarked) | 9.91
COc1ccc(C(=O)N2CCC(C(=O)Nc3cccc(C)c3)CC2)cc1OC | -38.9
CCCCNC(=O)CSc1nc2ccc(N3CCOCC3)cc2c(=O)n1CCc1ccccc1 | -19.3
COc1ccccc1N1CCN(CCCn2c(=S)[nH]c3ccccc3c2=O)CC1 | -61.6
O=C(CCn1c(SCC(=O)NCc2ccco2)nc2ccccc2c1=O)NCCc1ccccc1 | -34.5
COC(=O)c1cccc(S(=O)(=O)N2CCC(NC(=O)NC34CC5CC(CC(C5)C3)C4)CC2)c1 | 4.44
CC(=O)N/C(=C\c1ccccc1)C(=O)OCc1ccc(C)cc1 | -19.9
Cc1ccc(NC(=O)CSc2nc(=O)n(CCCN3CCOCC3)c3c2CCCC3)cc1 | -45.5
CCC(=O)/C=C1/Sc2ccccc2N1CC | 7.66
O=S(=O)(NCc1ccccn1)c1cc(OCC(F)(F)F)ccc1OCC(F)(F)F | -69.9
CSc1ncc(C(=O)Nc2ccccc2C)c(C)n1 | 12.5
COc1ccc2sc(N(CCCN(C)C)C(=O)c3ccc(S(=O)(=O)N4CCc5ccccc5C4)cc3)nc2c1.Cl | -6.59
Cc1ccc(-c2cc(-c3cccs3)[nH]n2)c(O)c1 | 1.75
CCN(CC(=O)Nc1ccc(OC)cc1)CC(=O)Nc1ccc(Br)cc1F | -67.4
CC(=O)NCc1nnc2c3ccccc3c(-c3ccccc3)nn12 | -31.9
